From the supplement of paper PMC6555819 come the findings set out here.

Holding throughout (assay): PBM binding z-score (relative to random genomic background probes); higher = stronger binding; sequences stand for … in GC…GCGATTGACAGCGTAGAATGAAGG
Assay [1] concerns RARb homodimer (NR concentration 270 nM). The gist of the method:
(§1)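 For binding z-scores, the reference was random background probes on custom Agilent 4×180K protein-binding microarrays. These arrays were incubated 1 h with ligand-free nuclear receptor dimers in PBS pH 7.4, 2% milk, 0.02% Triton X-100, 1 mM DTT, 0.2 mg/mL BSA and 0.4 mg/ml salmon testes DNA. Fluorescence was scanned after antibody detection of each partner (one per run) and regression-normalized.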

The test system of assay [2] is RARg:RXRa (NR concentration 270 nM, RXRa partner concentration 90 nM). The gist of the method:
as §1

Assay [3] concerns RARg homodimer (NR concentration 270 nM). The method, boiled down:
as §1

The subject of assay [4] is RXRa DBDmut IVT, anti-RXR (DBD mutation: RXRa K156A/R161A, NR concentration 90 nM). The gist of the method: as §1
The test system of assay [5] is RXRa homodimer (NR concentration 180 nM). The method, boiled down: as §1
Assay [6] concerns THRa:RXRa (NR concentration 90 nM, RXRa partner concentration 90 nM). The gist of the method:
as §1

Assay [7] concerns THRa homodimer (NR concentration 90 nM). The gist of the method: as §1
Assay [8] deals with VDR homodimer (NR concentration 270 nM). The method, boiled down:
as §1

As for CCTCGGAGGACAACAGGAGGGCAGAGCTGCCAGA, the PBM binding z-score is 1.42 in assay [1]; 0.94 in assay [2]; 2.08 in assay [3]; -0.00274 in assay [4]; -0.287 in assay [5]; 0.794 in assay [6]. The results for the PBM binding z-score in assay [7] and in assay [8] were -0.458 and -0.448, respectively.

Regarding AGTCAAAGTTCACTAGGTCACGTAAGATTCAGCT, the PBM binding z-score in assay [1] was 5.29; in assay [2] it was 6.62; in assay [3], 7.17; in assay [4], 4.43; in assay [5], 5.44; in assay [6] it was 3.72. The PBM binding z-score in assay [7] was 2.54; in assay [8], 4.43.

As to CCTGGTAGGTCATGGTCAGCTAATCTACAGTATG, the PBM binding z-score turned out to be 3.07 in assay [1]; 4.23 in assay [2]; 4.8 in assay [3]; 0.728 in assay [4]; 3.62 in assay [5]; 2.22 in assay [6]. Moreover, the figures for the PBM binding z-score in assay [7] and in assay [8] were 0.615 and 0.706, respectively.

Turning to ATATGTAGGTTAGCTGGGGTCATTCAGACTAGGC, the PBM binding z-score in assay [1] is 3.87; in assay [2], 4.18; in assay [3], 2.91; in assay [4], 2.27; in assay [5], 5.35; in assay [6], 5.18. In addition, the PBM binding z-score was 3.18 in assay [7] and 5.47 in assay [8].

For TAGCCTAGGTCATTGCGCCAGTATAGTACGCATC, the PBM binding z-score turned out to be 2.53 in assay [1]; 3.8 in assay [2]; 3.99 in assay [3]; 1.74 in assay [4]; 3 in assay [5]; 2.8 in assay [6]. Also, the PBM binding z-score is 1.07 in assay [7] and 1.54 in assay [8].

Regarding CAAACTAGGTCACCGGAAGGTAAAAGTCCGCATG, the PBM binding z-score amounted to 3.46 in assay [1]; 5.33 in assay [2]; 5.29 in assay [3]; 1.61 in assay [4]; 3.87 in assay [5]; 3.69 in assay [6]. The PBM binding z-score in assay [7] is 1.84; in assay [8], 1.01.

As to CCAGACAGGTGAGAAGGGAACTCAGCCTCGATTA, the PBM binding z-score in assay [1] is 0.237; in assay [2], -0.0873; in assay [3], 0.115; in assay [4] it was 0.063; in assay [5] it was 0.0773; in assay [6], 0.215. Further, the PBM binding z-score in assay [7] is 0.0826; in assay [8], -0.25.
